From PubChem BioAssay (NCATS)
Results filed as inconclusive are left out. Active and inactive are the calls of the source. Unless noted, the call rests on the fitted dose curve; in most records, active means well fitted curve in the direction sought with a large enough effect; inconclusive means small, poorly fitted or top-dose-only effect, or another doubt; inactive means no such curve, though single readings can be large; an effect the other way counts as inactive or inconclusive.

Key:
[1] = molecular target: Ubiquitin carboxyl-terminal hydrolase 1 (Homo sapiens) (UniProt O94782); assay: Inhibitors of USP1/UAF1: Pilot qHTS (AID 504865);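 further: rhodamine fluorescence freed from ubiquitin-rhodamine substrate followed over time; top concentration of the series differs between compounds; on the % scale 0 is the no-effect control and ±100 the full control effect; nearly all actives have a fitted effect of over 35% in size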
Ubiquitin carboxyl-terminal hydrolase 1 (Homo sapiens), sequence (O94782 whole entry, looked up): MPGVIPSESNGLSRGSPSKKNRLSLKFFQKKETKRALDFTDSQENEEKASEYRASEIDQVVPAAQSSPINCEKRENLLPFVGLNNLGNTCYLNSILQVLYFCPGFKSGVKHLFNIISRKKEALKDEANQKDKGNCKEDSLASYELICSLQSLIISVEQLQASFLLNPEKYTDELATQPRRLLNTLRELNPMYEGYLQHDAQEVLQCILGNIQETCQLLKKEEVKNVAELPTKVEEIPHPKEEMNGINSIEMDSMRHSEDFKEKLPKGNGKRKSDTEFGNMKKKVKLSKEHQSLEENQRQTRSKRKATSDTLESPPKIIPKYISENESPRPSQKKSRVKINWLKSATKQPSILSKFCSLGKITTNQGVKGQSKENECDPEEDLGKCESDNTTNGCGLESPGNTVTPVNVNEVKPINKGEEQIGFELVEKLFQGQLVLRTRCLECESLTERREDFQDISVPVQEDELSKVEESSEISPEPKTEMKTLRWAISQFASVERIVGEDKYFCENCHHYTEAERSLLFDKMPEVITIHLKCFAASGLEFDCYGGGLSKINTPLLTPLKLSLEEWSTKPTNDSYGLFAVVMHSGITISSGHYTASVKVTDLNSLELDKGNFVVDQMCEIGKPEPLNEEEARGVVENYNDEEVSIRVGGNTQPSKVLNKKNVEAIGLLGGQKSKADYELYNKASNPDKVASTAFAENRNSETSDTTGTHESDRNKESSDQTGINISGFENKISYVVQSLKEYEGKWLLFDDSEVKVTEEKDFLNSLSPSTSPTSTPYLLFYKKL
Procedure, shortened: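 Enzyme-free wells gave the negative control, while test wells held 1nM USP1/UAF1 preincubated with compound for 15 min at room temperature. Ub-Rho at 150nM final started the reaction, and fluorescence at 480/540 nm was recorded kinetically.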

[2] = molecular target: Luciferin 4-monooxygenase (Photinus pyralis) (UniProt P08659); assay: Biochemical firefly luciferase enzyme assay for NPC (AID 624030);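 further: purified P. pyralis luciferase at 10 nM with luciferin and ATP substrate; 0% = DMSO and -100% = full luciferase inhibition by PTC124 control; nearly all actives have a fitted effect of over 70% in size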
Luciferin 4-monooxygenase (Photinus pyralis), sequence (P08659 whole entry, looked up): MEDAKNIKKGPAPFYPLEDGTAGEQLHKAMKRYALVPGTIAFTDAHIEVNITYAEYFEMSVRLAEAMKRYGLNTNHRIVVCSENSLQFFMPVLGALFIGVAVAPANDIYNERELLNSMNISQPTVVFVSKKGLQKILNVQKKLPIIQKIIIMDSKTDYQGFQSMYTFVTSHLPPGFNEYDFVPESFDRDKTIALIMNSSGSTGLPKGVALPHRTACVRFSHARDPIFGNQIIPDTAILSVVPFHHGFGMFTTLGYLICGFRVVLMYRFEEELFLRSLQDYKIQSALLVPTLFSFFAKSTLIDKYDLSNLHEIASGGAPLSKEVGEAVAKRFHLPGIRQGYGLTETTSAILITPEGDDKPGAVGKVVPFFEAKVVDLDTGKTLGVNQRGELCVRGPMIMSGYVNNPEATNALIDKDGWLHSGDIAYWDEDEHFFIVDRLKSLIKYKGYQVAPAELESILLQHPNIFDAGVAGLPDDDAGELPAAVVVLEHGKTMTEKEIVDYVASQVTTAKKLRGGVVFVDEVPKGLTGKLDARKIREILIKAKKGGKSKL
Procedure, shortened: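 Purified P. pyralis luciferase at 10 nM in 50 mM Tris Acetate (final), luminescence read within 5 minutes of enzyme addition to compounds. Activity normalised to PTC124 versus DMSO; concentration-response curves classed by r2, magnitude and activity.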

[3] = S16 Schwann cell viability assay (CellTiter-Glo assay) (AID 624031);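 further: cellular ATP luminescence as a viability measure; plate controls were DMSO-treated cells for no effect and cell-free wells for full effect; nearly all actives have a fitted effect of over 70% in size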
Procedure, shortened: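 Untransfected S16 rat Schwann cells; compound 24 h, 37 °C/5% CO2; CellTiter-Glo ATP luminescence. % activity vs no-cell wells and DMSO controls (0%); concentration-effect curves classed by r2, response magnitude, activity.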

[4] = S16 Schwann cell PMP22 intronic element firefly luciferase assay (AID 624032);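 further: plate controls were DMSO for no effect and PTC124 positive control mean for full effect; nearly all actives have a fitted effect of over 30% in size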
Procedure, shortened: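 Rat S16 Schwann cells stably carrying firefly luciferase driven by a PMP22 intronic element, in 10% FBS, treated 24 h at 37 C. ONE-Glo luminescence normalized to PTC124 control and DMSO (0%); curves classed by r2, magnitude and activity.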

[5] = S16 Schwann cell PMP22 intronic element beta-lactamase assay (AID 624044; calls by dose curve;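 further: 0% = DMSO and -100% = potassium clavulanate positive control; nearly all actives have a fitted effect of over 15% in size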)
Procedure, shortened: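 Beta-lactamase reporter under a PMP22 intronic regulatory element in stable S16 rat Schwann cells; 24 h compound exposure. 460 nm blue signal normalized between DMSO (0%) and potassium clavulanate, with 535 nm FRET tracking viability; curves classed by r2 and response.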

[6] = qHTS profiling for inhibitors of Plasmodium falciparum proliferation (AID 504749);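 further: 0% = DMSO vehicle and full inhibition = artemisinin control; nearly all actives have a fitted effect of over 60% in size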; conditions: P. falciparum in erythrocytes, SYBR Green DNA, 72 h, at 28.7 µM (top of the series)
Procedure, shortened: (§1)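 SYBR Green fluorescence (ex 485 nm, em 535 nm) reports parasite DNA after 72 h compound exposure of infected red cells at 0.3% parasitemia, 2.5% hematocrit; signal normalized to 0.29 uM artemisinin and vehicle wells.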

3D7 = assay: as above; conditions: P. falciparum in erythrocytes, SYBR Green DNA, 72 h; series mostly up to 28.7 µM
Procedure, shortened: as §1

7G8 = assay: as above; conditions: P. falciparum in erythrocytes, SYBR Green DNA, 72 h; series mostly up to 28.7 µM
Procedure, shortened: as §1

AA1029 = assay: as above; conditions: P. falciparum in erythrocytes, SYBR Green DNA, 72 h; series mostly up to 28.7 µM
Procedure, shortened: as §1

AS120 = assay: as above; conditions: P. falciparum in erythrocytes, SYBR Green DNA, 72 h; series mostly up to 28.7 µM
Procedure, shortened: as §1

ATS189 = assay: as above; conditions: P. falciparum in erythrocytes, SYBR Green DNA, 72 h; series mostly up to 28.7 µM
Procedure, shortened: as §1

ATS95 = assay: as above; conditions: P. falciparum in erythrocytes, SYBR Green DNA, 72 h; series mostly up to 28.7 µM
Procedure, shortened: as §1

C2A = assay: as above; conditions: P. falciparum in erythrocytes, SYBR Green DNA, 72 h; series mostly up to 28.7 µM
Procedure, shortened: as §1

CP185 = assay: as above; conditions: P. falciparum in erythrocytes, SYBR Green DNA, 72 h; series mostly up to 28.7 µM
Procedure, shortened: as §1

CP191 = assay: as above; conditions: P. falciparum in erythrocytes, SYBR Green DNA, 72 h; series mostly up to 28.7 µM
Procedure, shortened: as §1

CP192 = assay: as above; conditions: P. falciparum in erythrocytes, SYBR Green DNA, 72 h; series mostly up to 28.7 µM
Procedure, shortened: as §1

CP194 = assay: as above; conditions: P. falciparum in erythrocytes, SYBR Green DNA, 72 h; series mostly up to 28.7 µM
Procedure, shortened: as §1

CP201 = assay: as above; conditions: P. falciparum in erythrocytes, SYBR Green DNA, 72 h; series mostly up to 28.7 µM
Procedure, shortened: as §1

CP203 = assay: as above; conditions: P. falciparum in erythrocytes, SYBR Green DNA, 72 h; series mostly up to 28.7 µM
Procedure, shortened: as §1

CP211 = assay: as above; conditions: P. falciparum in erythrocytes, SYBR Green DNA, 72 h; series mostly up to 28.7 µM
Procedure, shortened: as §1

CP215 = assay: as above; conditions: P. falciparum in erythrocytes, SYBR Green DNA, 72 h; series mostly up to 28.7 µM
Procedure, shortened: as §1

CP217 = assay: as above; conditions: P. falciparum in erythrocytes, SYBR Green DNA, 72 h; series mostly up to 28.7 µM
Procedure, shortened: as §1

CP237 = assay: as above; conditions: P. falciparum in erythrocytes, SYBR Green DNA, 72 h; series mostly up to 28.7 µM
Procedure, shortened: as §1

CP238 = assay: as above; conditions: P. falciparum in erythrocytes, SYBR Green DNA, 72 h; series mostly up to 28.7 µM
Procedure, shortened: as §1

CP247 = assay: as above; conditions: P. falciparum in erythrocytes, SYBR Green DNA, 72 h; series mostly up to 28.7 µM
Procedure, shortened: as §1

CP250 = assay: as above; conditions: P. falciparum in erythrocytes, SYBR Green DNA, 72 h; series mostly up to 28.7 µM
Procedure, shortened: as §1

CP252 = assay: as above; conditions: P. falciparum in erythrocytes, SYBR Green DNA, 72 h; series mostly up to 28.7 µM
Procedure, shortened: as §1

CP256 = assay: as above; conditions: P. falciparum in erythrocytes, SYBR Green DNA, 72 h; series mostly up to 28.7 µM
Procedure, shortened: as §1

CP260 = assay: as above; conditions: P. falciparum in erythrocytes, SYBR Green DNA, 72 h; series mostly up to 28.7 µM
Procedure, shortened: as §1

CP262 = assay: as above; conditions: P. falciparum in erythrocytes, SYBR Green DNA, 72 h; series mostly up to 28.7 µM
Procedure, shortened: as §1

CP265 = assay: as above; conditions: P. falciparum in erythrocytes, SYBR Green DNA, 72 h; series mostly up to 28.7 µM
Procedure, shortened: as §1

CP266 = assay: as above; conditions: P. falciparum in erythrocytes, SYBR Green DNA, 72 h; series mostly up to 28.7 µM
Procedure, shortened: as §1

CP268 = assay: as above; conditions: P. falciparum in erythrocytes, SYBR Green DNA, 72 h; series mostly up to 28.7 µM
Procedure, shortened: as §1

CP269 = assay: as above; conditions: P. falciparum in erythrocytes, SYBR Green DNA, 72 h; series mostly up to 28.7 µM
Procedure, shortened: as §1

CP286 = assay: as above; conditions: P. falciparum in erythrocytes, SYBR Green DNA, 72 h; series mostly up to 28.7 µM
Procedure, shortened: as §1

CP291 = assay: as above; conditions: P. falciparum in erythrocytes, SYBR Green DNA, 72 h; series mostly up to 28.7 µM
Procedure, shortened: as §1

CP297 = assay: as above; conditions: P. falciparum in erythrocytes, SYBR Green DNA, 72 h; series mostly up to 28.7 µM
Procedure, shortened: as §1

CP305 = assay: as above; conditions: P. falciparum in erythrocytes, SYBR Green DNA, 72 h; series mostly up to 28.7 µM
Procedure, shortened: as §1

CP315 = assay: as above; conditions: P. falciparum in erythrocytes, SYBR Green DNA, 72 h; series mostly up to 28.7 µM
Procedure, shortened: as §1

CP325 = assay: as above; conditions: P. falciparum in erythrocytes, SYBR Green DNA, 72 h; series mostly up to 28.7 µM
Procedure, shortened: as §1

CP329 = assay: as above; conditions: P. falciparum in erythrocytes, SYBR Green DNA, 72 h; series mostly up to 28.7 µM
Procedure, shortened: as §1

CP335 = assay: as above; conditions: P. falciparum in erythrocytes, SYBR Green DNA, 72 h; series mostly up to 28.7 µM
Procedure, shortened: as §1

DIV14 = assay: as above; conditions: P. falciparum in erythrocytes, SYBR Green DNA, 72 h; series mostly up to 28.7 µM
Procedure, shortened: as §1

DIV17 = assay: as above; conditions: P. falciparum in erythrocytes, SYBR Green DNA, 72 h; series mostly up to 28.7 µM
Procedure, shortened: as §1

DIV30 = assay: as above; conditions: P. falciparum in erythrocytes, SYBR Green DNA, 72 h; series mostly up to 28.7 µM
Procedure, shortened: as §1

Dd2 = assay: as above; conditions: P. falciparum in erythrocytes, SYBR Green DNA, 72 h; series mostly up to 28.7 µM
Procedure, shortened: as §1

ECU = assay: as above; conditions: P. falciparum in erythrocytes, SYBR Green DNA, 72 h; series mostly up to 28.7 µM
Procedure, shortened: as §1

FAB9 = assay: as above; conditions: P. falciparum in erythrocytes, SYBR Green DNA, 72 h; series mostly up to 28.7 µM
Procedure, shortened: as §1

GB4 = assay: as above; conditions: P. falciparum in erythrocytes, SYBR Green DNA, 72 h; series mostly up to 28.7 µM
Procedure, shortened: as §1

HB3 = assay: as above; conditions: P. falciparum in erythrocytes, SYBR Green DNA, 72 h; series mostly up to 28.7 µM
Procedure, shortened: as §1

ICS = assay: as above; conditions: P. falciparum in erythrocytes, SYBR Green DNA, 72 h; series mostly up to 28.7 µM
Procedure, shortened: as §1

JCK = assay: as above; conditions: P. falciparum in erythrocytes, SYBR Green DNA, 72 h; series mostly up to 28.7 µM
Procedure, shortened: as §1

N140 = assay: as above; conditions: P. falciparum in erythrocytes, SYBR Green DNA, 72 h; series mostly up to 28.7 µM
Procedure, shortened: as §1

P93_24 = assay: as above; conditions: P. falciparum in erythrocytes, SYBR Green DNA, 72 h; series mostly up to 28.7 µM
Procedure, shortened: as §1

P94_40 = assay: as above; conditions: P. falciparum in erythrocytes, SYBR Green DNA, 72 h; series mostly up to 28.7 µM
Procedure, shortened: as §1

PAD = assay: as above; conditions: P. falciparum in erythrocytes, SYBR Green DNA, 72 h; series mostly up to 28.7 µM
Procedure, shortened: as §1

PC15 = assay: as above; conditions: P. falciparum in erythrocytes, SYBR Green DNA, 72 h; series mostly up to 28.7 µM
Procedure, shortened: as §1

PC26 = assay: as above; conditions: P. falciparum in erythrocytes, SYBR Green DNA, 72 h; series mostly up to 28.7 µM
Procedure, shortened: as §1

PC49 = assay: as above; conditions: P. falciparum in erythrocytes, SYBR Green DNA, 72 h; series mostly up to 28.7 µM
Procedure, shortened: as §1

SC27B = assay: as above; conditions: P. falciparum in erythrocytes, SYBR Green DNA, 72 h; series mostly up to 28.7 µM
Procedure, shortened: as §1

TAB109 = assay: as above; conditions: P. falciparum in erythrocytes, SYBR Green DNA, 72 h; series mostly up to 28.7 µM
Procedure, shortened: as §1

TAB113 = assay: as above; conditions: P. falciparum in erythrocytes, SYBR Green DNA, 72 h; series mostly up to 28.7 µM
Procedure, shortened: as §1

TAB165 = assay: as above; conditions: P. falciparum in erythrocytes, SYBR Green DNA, 72 h; series mostly up to 28.7 µM
Procedure, shortened: as §1

W2 = assay: as above; conditions: P. falciparum in erythrocytes, SYBR Green DNA, 72 h; series mostly up to 28.7 µM
Procedure, shortened: as §1

CC(=O)OCC1=C(C(=O)O)N2C(=O)C(NC(=O)Cc3ccccc3)C2SC1 (stereo not given)
inactive: Potency [1] | Potency [2] | Potency [3] | Potency [4] | Potency [5] | activity, negative = inhibition ([6]; parasite line A) 1.08% | activity, negative = inhibition ([6]; parasite line B) 0.234% | Potency (3D7) | Potency (7G8) | Potency (AA1029) | Potency (AS120) | Potency (ATS189) | Potency (ATS95) | Potency (C2A) | Potency (CP185) | Potency (CP191) | Potency (CP192) | Potency (CP194) | Potency (CP201) | Potency (CP203) | Potency (CP211) | Potency (CP215) | Potency (CP217) | Potency (CP237) | Potency (CP238) | Potency (CP247) | Potency (CP250) | Potency (CP252) | Potency (CP256) | Potency (CP260) | Potency (CP262) | Potency (CP265) | Potency (CP266) | Potency (CP268) | Potency (CP269) | Potency (CP286) | Potency (CP291) | Potency (CP297) | Potency (CP305) | Potency (CP315) | Potency (CP325) | Potency (CP329) | Potency (CP335) | Potency (DIV14) | Potency (DIV17) | Potency (DIV30) | Potency (Dd2) | Potency (ECU) | Potency (FAB9) | Potency (GB4) | Potency (HB3) | Potency (ICS) | Potency (JCK) | Potency (N140) | Potency (P93_24) | Potency (P94_40) | Potency (PAD) | Potency (PC15) | Potency (PC26) | Potency (PC49) | Potency (SC27B) | Potency (TAB109) | Potency (TAB113) | Potency (TAB165) | Potency (W2)
